Screens from PubChem BioAssay.
Only some compounds are listed: those with a hit (about 7.6% of all), similar ones and a draw of the others.
M1 antagonist = antagonists of rat M1 muscarinic receptor; Muscarinic acetylcholine receptor M1 (Rattus norvegicus), P08482; CHO-M1 cells, Fluo-4 calcium, ACh EC80 antagonist mode; active compounds read low; B-score at 10 µM; 64,000 tested, 3.4% active;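 active means calcium fluorescence response, raw or row-and-column corrected B-score, differing from the plate sample mean either way at a set confidence level, mostly lower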
M1 ag = M1 muscarinic receptor agonists, primary screen, CHO-M1 cells, Fluo-4 calcium, agonist mode. Fluo-4 calcium fluorescence; active compounds read high. B-score at 10 µM. 64,000 tested, 3% active. Muscarinic acetylcholine receptor M1;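 active means fluorescence rise, raw or as B-score row- and column-corrected plate score, outside the 99.7% band of its plate's samples, either direction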
PLAP activator = PLAP enzyme activators, biochemical, luminescence, HTS; purified PLAP enzyme, luminescent substrate read-out; active compounds read high; Alkaline phosphatase, placental type (Homo sapiens), P05187; AID 696, 2007; 96,000 tested, 1.2% active; activation fold at 20 µM; in the data active means activation fold above about 2
Target sequence (P05187 whole entry, looked up): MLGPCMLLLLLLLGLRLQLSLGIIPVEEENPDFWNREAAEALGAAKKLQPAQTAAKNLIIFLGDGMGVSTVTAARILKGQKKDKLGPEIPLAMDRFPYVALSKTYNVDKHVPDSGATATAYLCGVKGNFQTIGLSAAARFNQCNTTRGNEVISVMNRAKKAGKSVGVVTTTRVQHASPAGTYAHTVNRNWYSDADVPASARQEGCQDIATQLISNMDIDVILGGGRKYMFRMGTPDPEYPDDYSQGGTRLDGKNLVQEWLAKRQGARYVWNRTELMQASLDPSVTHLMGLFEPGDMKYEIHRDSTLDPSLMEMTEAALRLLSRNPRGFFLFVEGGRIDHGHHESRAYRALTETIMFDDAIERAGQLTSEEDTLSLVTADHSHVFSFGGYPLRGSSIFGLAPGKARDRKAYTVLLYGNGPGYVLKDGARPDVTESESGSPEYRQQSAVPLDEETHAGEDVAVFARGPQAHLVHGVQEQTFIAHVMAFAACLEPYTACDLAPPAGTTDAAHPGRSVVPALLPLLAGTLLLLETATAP
Cav32 inh = Cav3.2 calcium influx blockers – cell-based, Fluo-4 calcium fluorescence, FDSS, MLSMR library, primary screen | Voltage-dependent T-type calcium channel subunit alpha-1H (Homo sapiens), O95180 | Cav3.2-expressing cells; active compounds read low | B-score at 10 µM | 100,000 tested, 4% active | AID 449739, 2010;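 active means single-dose well whose peak fluorescence ratio is a statistical outlier from its plate by either plate-standardised score or position-corrected B-score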
M1 agonist conf = rat M1 muscarinic receptor agonists, confirmation, CHO-M1 cells, Fluo-4 calcium, duplicate retest. shares compounds with M1 ag. Fluo-4 calcium fluorescence, agonist mode; actives lie on both sides. fluorescence change (max-min) at 10 µM. 1,700 tested, 19% active. AID 1488, 2009;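 active means fluorescence change differs from the solvent-only DMSO control mean at a set confidence level in both duplicate runs; inconclusive means differs from solvent-only control mean in just one of two runs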;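 further: an EC20 dose of acetylcholine follows compound addition during the same imaging run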
M4 ag counter = agonist activity at rat M4 receptor, confirmation, counter-screen for M1 allosteric modulator project, cell-based, agonist mode. shares compounds with M1 ag. CHO M4/Gqi5 cells, Fluo-4 calcium fluorescence; actives lie on both sides. fluorescence change (max-min) at 10 µM. 1,700 tested, 9% active. AID 1741, 2009;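 active means fluorescence change differing from the plate's solvent-only control wells at 99.7% confidence in both duplicates, whether higher or lower; inconclusive means differs from solvent controls in only one of two duplicates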
Large screens that a line does not name were inactive (follow-up assays come after a bar, where shown).

CCOC(=O)C1CCCN(C(=O)c2cc(Nc3ccc(OC)c(OC)c3)nc3ccccc23)C1 (stereo not drawn)	M1 ag 8.29 | M1 agonist conf inactive | M4 ag counter inconclusive
Cn1c(=O)c2c(nc(CN3CCC(C(N)=O)CC3)n2Cc2c(F)cccc2Cl)n(C)c1=O	none
CC(=O)c1c(C)nc(-c2ccc(Cl)cc2)nc1NC(=O)C(C)C	none
COc1ccc2c(C=Nc3c(C)n(C)n(-c4ccccc4)c3=O)c(O)n(Cc3ccco3)c(=O)c2c1	M1 antagonist -2.19, M1 ag 9.53 | M1 agonist conf inactive | M4 ag counter inactive
CC(C)N1C(=O)CC2(CC[N+](C)(CCOC(=O)C(c3ccccc3)c3ccccc3)CC2)C1=O (stereo not drawn)	none (no result: M1 antagonist, M1 ag)
O=C(Cn1cnc2c(oc3ccccc32)c1=O)NCC1CCCO1 (stereo not drawn)	none
O=C1C(c2ccccc2)SC(=Nc2ccccc2)N1S(=O)(=O)c1ccccc1 (stereo not drawn)	none (no result: M1 antagonist, M1 ag)
Cc1cc(C)c2c(-n3cccc3)nn(CC#N)c2n1	none (no result: M1 antagonist, M1 ag)
C=C1CCN([C@@H](CC(C)C)C(=O)NCc2ccco2)S(=O)(=O)c2ccccc21	none (no result: M1 antagonist, M1 ag, PLAP activator)
CCCCOCCCn1c(-c2ccco2)nc2nc3ccccc3nc21	M1 ag 4.17 | M1 agonist conf inconclusive | M4 ag counter inactive
CCn1c(SCC(=O)Nc2cc(C)ccc2C)nc2c(c1=O)SC(C)C2 (stereo not drawn)	M1 ag 1.28 | M1 agonist conf inactive | M4 ag counter inconclusive
Cc1cc(C)nc(/N=C2\NC(=O)CC(C(=O)O)N2CCc2c[nH]c3ccccc23)n1 (stereo not drawn)	M1 ag 3.2 | M1 agonist conf inactive | M4 ag counter inactive
COc1cc2ccccc2cc1C(=O)Nc1ccc(N2CCN(C)CC2)cc1	M1 antagonist -8.01, M1 ag 5.87 | M1 agonist conf -24.1 | M4 ag counter inactive
CCCCS(=O)CC(O)COc1ccc(C(C)(C)C)cc1 (stereo not drawn)	none
CCCOC(=O)c1ccc(OCC(O)Cn2c(C)nc3ccccc32)cc1 (stereo not drawn)	M1 ag 5.69 (no result: Cav32 inh) | M1 agonist conf inconclusive | M4 ag counter inactive
COc1cccc(C2C3CN(C)CC=C3C(C#N)=C(N)C2(C#N)C#N)c1OC (stereo not drawn)	M1 ag 87 (no result: Cav32 inh) | M1 agonist conf 651 | M4 ag counter 605
COc1ccc(C(=O)N(C(C)C)C(C)C)c(OC)c1	none (no result: M1 antagonist, M1 ag)
CC(C)OC(=O)c1c2nc3ccccc3nc2n2c1[nH]c(=O)c1ccccc12	M1 ag 7.94 (no result: Cav32 inh) | M1 agonist conf 73.5 | M4 ag counter inactive
CC(C)OC(=O)c1c(N)n(CCCN2CCOCC2)c2nc3ccccc3nc12	none (no result: M1 antagonist, M1 ag)
Cc1cc2cc(CCNC(=O)c3ccc(S(=O)(=O)N4CCOCC4)cc3)c(=O)[nH]c2cc1C	M1 ag 6.66 | M1 agonist conf inconclusive | M4 ag counter inactive
O=c1[nH]c2c(s1)C=Nc1ccccc1N2	M1 ag 69.4 | M1 agonist conf 249 | M4 ag counter 227
N#Cc1c(C(F)(F)F)cc(-c2ccccc2)nc1SCc1nc(N)nc(N2CCOCC2)n1	none
CCOC(=O)C1=C(CS(=O)(=O)c2ccccc2)NC(=O)NC1c1ccccc1 (stereo not drawn)	M1 ag 4.26 | M1 agonist conf inconclusive | M4 ag counter inconclusive
COC(=O)C1=C(N)Oc2cc(N(C)C)ccc2C1c1ccccc1OC (stereo not drawn)	M1 ag 10, Cav32 inh -6.98 | M1 agonist conf inactive | M4 ag counter inactive
COC(=O)Cn1cnc(=O)c(C#N)c1/C=C/N(C)C	none
CCOC(=O)N1CCN(C(=O)CSc2nc3ccccc3c(=O)n2-c2ccccc2)CC1	M1 ag 3.79 (no result: Cav32 inh) | M1 agonist conf inconclusive | M4 ag counter inconclusive
CCOC(=O)C1CCN(C(=O)c2cc3c(-c4ccc(OC)c(OC)c4)nn(C)c3s2)CC1	M1 ag 2.28 | M1 agonist conf inactive | M4 ag counter inactive
CCOC(=O)C1=C(C)OC(N)=C(C#N)C1c1ccoc1 (stereo not drawn)	none
Cc1c(NS(=O)(=O)c2ccc3c(c2)n(C)c(=O)n3C)c(=O)n(-c2ccccc2)n1C	none
CCNc1nc(NC(C)C)nc(OCC)n1	none (no result: M1 antagonist, M1 ag)
O=C(CN1CCCN(Cc2ccc(F)cc2Cl)C1=O)NC1CCCCCC1	none (no result: M1 antagonist, M1 ag)
N#Cc1ccc(Oc2cccnc2)cc1C#N	none
